# Where “and” joins values, the source holds several entries; their conditions need not be identical. Equal values may be shown once. Out of some 5,500 compounds screened, about 2,000 (36%) were called active. Another 18% or so got no clear call; they are omitted. Cut-off read from the data, not from the text of the source: active = normalized growth mostly below about 0.91 (no sharp cut-off); inconclusive = no clear call, values can overlap the other calls; inactive = mostly above about 0.92. This is one part of the list.
# Assay: chemical genetic growth profiling, strain panel (AID 1159580);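 note: tested at 20 µM; growth read once vehicle control cultures reached saturation at 30 °C; 1 = growth at the plate median or of vehicle wells; lower values mean less growth of the strain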
# Settings: growth OD
structure (smiles),measurement,setting,value
COc1ccc2oc(-c3ccccc3)c(OC)c(=O)c2c1,normalized growth,"S. cerevisiae deletion strains, locus YAL013W, strain DEP1, stronger effect = lower value",0.903 (active)
same,normalized growth,"S. cerevisiae deletion strains, locus YBR021W, strain FUR4, stronger effect = lower value",0.925 (inactive)
same,normalized growth,"S. cerevisiae deletion strains, locus YBR229C, strain ROT2, stronger effect = lower value",0.929 (inactive)
same,normalized growth,"S. cerevisiae deletion strains, locus YCL029C, strain bik1, stronger effect = lower value",0.906 (active)
same,normalized growth,"S. cerevisiae deletion strains, locus YDL035C, strain GPR1, stronger effect = lower value",0.846 (active)
same,normalized growth,"S. cerevisiae deletion strains, locus YDL074C, strain BRE1, stronger effect = lower value",0.71 (active)
same,normalized growth,"S. cerevisiae deletion strains, locus YDL101C, strain DUN1, stronger effect = lower value",0.888 (active)
same,normalized growth,"S. cerevisiae deletion strains, locus YDL134C, strain PPH21, stronger effect = lower value",0.828 (active)
same,normalized growth,"S. cerevisiae deletion strains, locus YDL185W, strain tfp1, stronger effect = lower value",0.923 (inactive)
same,normalized growth,"S. cerevisiae deletion strains, locus YDL192W, strain arf1, stronger effect = lower value",0.858 (active)
same,normalized growth,"S. cerevisiae deletion strains, locus YDR101C, strain arx1, stronger effect = lower value",0.887 (active)
same,normalized growth,"S. cerevisiae deletion strains, locus YDR150W, strain NUM1, stronger effect = lower value",0.944 (inactive)
same,normalized growth,"S. cerevisiae deletion strains, locus YDR162C, strain NBP2, stronger effect = lower value",0.719 (active)
same,normalized growth,"S. cerevisiae deletion strains, locus YDR318W, strain mcm21, stronger effect = lower value",0.808 (active)
same,normalized growth,"S. cerevisiae deletion strains, locus YDR388W, stronger effect = lower value",0.892 (active)
same,normalized growth,"S. cerevisiae deletion strains, locus YDR502C, strain sam2, stronger effect = lower value",0.867 (active)
same,normalized growth,"S. cerevisiae deletion strains, locus YEL061C, strain CIN8, stronger effect = lower value",0.938 (inactive)
same,normalized growth,"S. cerevisiae deletion strains, locus YER110C, stronger effect = lower value",0.861 (active)
same,normalized growth,"S. cerevisiae deletion strains, locus YER155C, strain BEM2, stronger effect = lower value",0.926 (inactive)
same,normalized growth,"S. cerevisiae deletion strains, locus YER167W, strain BCK2, stronger effect = lower value",0.801 (active)
same,normalized growth,"S. cerevisiae deletion strains, locus YGL078C, strain dbp3, stronger effect = lower value",0.956 (inactive)
same,normalized growth,"S. cerevisiae deletion strains, locus YGL086W, strain mad1, stronger effect = lower value",0.882 (active)
same,normalized growth,"S. cerevisiae deletion strains, locus YGL248W, strain PDE1, stronger effect = lower value",0.814 (active)
same,normalized growth,"S. cerevisiae deletion strains, locus YGR078C, strain PAC10, stronger effect = lower value",0.748 (active)
same,normalized growth,"S. cerevisiae deletion strains, locus YGR135W, strain pre9, stronger effect = lower value",0.784 (active)
same,normalized growth,"S. cerevisiae deletion strains, locus YGR229C, strain SMI1, stronger effect = lower value",0.58 (active)
same,normalized growth,"S. cerevisiae deletion strains, locus YGR252W, strain gcn5, stronger effect = lower value",0.68 (active)
same,normalized growth,"S. cerevisiae deletion strains, locus YHR030C, strain SLT2, stronger effect = lower value",0.674 (active) and 0.934 (inactive)
same,normalized growth,"S. cerevisiae deletion strains, locus YHR079C, strain IRE1 (second series), stronger effect = lower value",0.828 (active)
same,normalized growth,"S. cerevisiae deletion strains, locus YHR079C, strain IRE1, stronger effect = lower value",0.926 (inactive)
same,normalized growth,"S. cerevisiae deletion strains, locus YHR094C, strain hxt1, stronger effect = lower value",0.936 (inactive)
same,normalized growth,"S. cerevisiae deletion strains, locus YHR129C, strain ARP1, stronger effect = lower value",0.874 (active)
same,normalized growth,"S. cerevisiae deletion strains, locus YHR200W, strain rpn10, stronger effect = lower value",0.897 (active)
same,normalized growth,"S. cerevisiae deletion strains, locus YIL066C, strain RNR3, stronger effect = lower value",0.882 (inactive)
same,normalized growth,"S. cerevisiae deletion strains, locus YIL073C, strain SPO22, stronger effect = lower value",0.803 (inactive)
same,normalized growth,"S. cerevisiae deletion strains, locus YIL125W, strain kgd1, stronger effect = lower value",0.956 (inactive)
same,normalized growth,"S. cerevisiae deletion strains, locus YIR030C, strain dcg1, stronger effect = lower value",0.879 (active)
same,normalized growth,"S. cerevisiae deletion strains, locus YJL095W, strain BCK1, stronger effect = lower value",0.426 (active) and 0.93 (inactive)
same,normalized growth,"S. cerevisiae deletion strains, locus YJL134W, strain LCB3, stronger effect = lower value",0.946 (inactive)
same,normalized growth,"S. cerevisiae deletion strains, locus YJL168C, strain set2, stronger effect = lower value",0.912 (active)
same,normalized growth,"S. cerevisiae deletion strains, locus YJL187C, strain SWE1 (second series), stronger effect = lower value",0.855 (active)
same,normalized growth,"S. cerevisiae deletion strains, locus YJR043C, strain POL32, stronger effect = lower value",0.863 (inactive)
same,normalized growth,"S. cerevisiae deletion strains, locus YJR066W, strain TOR1, stronger effect = lower value",0.867 (inactive)
same,normalized growth,"S. cerevisiae deletion strains, locus YJR075W, strain HOC1, stronger effect = lower value",0.844 (active)
same,normalized growth,"S. cerevisiae deletion strains, locus YKL009W, strain mrt4, stronger effect = lower value",0.877 (active)
same,normalized growth,"S. cerevisiae deletion strains, locus YKL068W, stronger effect = lower value",0.96 (inactive)
same,normalized growth,"S. cerevisiae deletion strains, locus YKL085W, strain MDH1 (second series), stronger effect = lower value",0.945 (inactive)
same,normalized growth,"S. cerevisiae deletion strains, locus YKL085W, strain MDH1, stronger effect = lower value",0.945 (inactive)
same,normalized growth,"S. cerevisiae deletion strains, locus YKL190W, strain CNB1, stronger effect = lower value",0.922 (inactive)
same,normalized growth,"S. cerevisiae deletion strains, locus YKR001C, strain vps1, stronger effect = lower value",0.764 (active)
same,normalized growth,"S. cerevisiae deletion strains, locus YLR039C, strain RIC1, stronger effect = lower value",0.778 (inactive)
same,normalized growth,"S. cerevisiae deletion strains, locus YLR058C, strain SHM2, stronger effect = lower value",0.88 (active)
same,normalized growth,"S. cerevisiae deletion strains, locus YLR102C, strain apc9, stronger effect = lower value",0.93 (inactive)
same,normalized growth,"S. cerevisiae deletion strains, locus YLR113W, strain HOG1, stronger effect = lower value",0.937 (inactive)
same,normalized growth,"S. cerevisiae deletion strains, locus YLR262C, strain YPT6, stronger effect = lower value",0.801 (inactive)
same,normalized growth,"S. cerevisiae deletion strains, locus YLR268W, strain sec22, stronger effect = lower value",0.807 (active)
same,normalized growth,"S. cerevisiae deletion strains, locus YLR330W, strain CHS5, stronger effect = lower value",0.899 (active)
same,normalized growth,"S. cerevisiae deletion strains, locus YLR342W, strain FKS1 (second series), stronger effect = lower value",0.69 (active)
same,normalized growth,"S. cerevisiae deletion strains, locus YLR371W, strain rom2, stronger effect = lower value",0.932 (inactive)
same,normalized growth,"S. cerevisiae deletion strains, locus YLR418C, strain cdc73, stronger effect = lower value",0.592 (active)
same,normalized growth,"S. cerevisiae deletion strains, locus YML016C, strain PPZ1, stronger effect = lower value",0.919 (active)
same,normalized growth,"S. cerevisiae deletion strains, locus YML032C, strain rad52, stronger effect = lower value",0.53 (active)
same,normalized growth,"S. cerevisiae deletion strains, locus YML124C, strain tub3, stronger effect = lower value",0.924 (active)
same,normalized growth,"S. cerevisiae deletion strains, locus YMR078C, strain ctf18, stronger effect = lower value",0.805 (active)
same,normalized growth,"S. cerevisiae deletion strains, locus YMR223W, strain ubp8, stronger effect = lower value",0.83 (active)
same,normalized growth,"S. cerevisiae deletion strains, locus YMR263W, strain SAP30, stronger effect = lower value",0.838 (active)
same,normalized growth,"S. cerevisiae deletion strains, locus YMR307W, strain GAS1, stronger effect = lower value",0.652 (inactive)
same,normalized growth,"S. cerevisiae deletion strains, locus YNL067W, strain RPL9B, stronger effect = lower value",0.837 (active)
same,normalized growth,"S. cerevisiae deletion strains, locus YNL128W, strain TEP1, stronger effect = lower value",0.942 (inactive)
same,normalized growth,"S. cerevisiae deletion strains, locus YNL153C, strain GIM3, stronger effect = lower value",0.891 (inactive)
same,normalized growth,"S. cerevisiae deletion strains, locus YNL183C, strain NPR1, stronger effect = lower value",0.88 (inactive)
same,normalized growth,"S. cerevisiae deletion strains, locus YNL233W, strain BNI4, stronger effect = lower value",0.78 (active)
same,normalized growth,"S. cerevisiae deletion strains, locus YNL250W, strain rad50, stronger effect = lower value",0.9 (inactive)
same,normalized growth,"S. cerevisiae deletion strains, locus YNL271C, strain bni1, stronger effect = lower value",0.916 (active)
same,normalized growth,"S. cerevisiae deletion strains, locus YNL298W, strain CLA4, stronger effect = lower value",0.884 (active)
same,normalized growth,"S. cerevisiae deletion strains, locus YNL307C, strain MCK1, stronger effect = lower value",0.29 (active)
same,normalized growth,"S. cerevisiae deletion strains, locus YNL322C, strain KRE1, stronger effect = lower value",0.947 (inactive)
same,normalized growth,"S. cerevisiae deletion strains, locus YNR052C, strain pop2, stronger effect = lower value",0.899 (active)
same,normalized growth,"S. cerevisiae deletion strains, locus YOL006C, strain TOP1, stronger effect = lower value",0.359 (active)
same,normalized growth,"S. cerevisiae deletion strains, locus YOL012C, strain htz1",0.77 (inactive)
same,normalized growth,"S. cerevisiae deletion strains, locus YOL147C, strain pex11, stronger effect = lower value",0.854 (active)
same,normalized growth,"S. cerevisiae deletion strains, locus YOR061W, strain CKA2, stronger effect = lower value",0.937 (inactive)
same,normalized growth,"S. cerevisiae deletion strains, locus YOR069W, strain VPS5, stronger effect = lower value",0.979 (inactive)
same,normalized growth,"S. cerevisiae deletion strains, locus YOR136W, strain idh2, stronger effect = lower value",0.922 (inactive)
same,normalized growth,"S. cerevisiae deletion strains, locus YOR144C, strain elg1, stronger effect = lower value",0.92 (active)
same,normalized growth,"S. cerevisiae deletion strains, locus YOR184W, strain ser1, stronger effect = lower value",0.684 (active)
same,normalized growth,"S. cerevisiae deletion strains, locus YOR231W, strain MKK1, stronger effect = lower value",0.918 (inactive)
same,normalized growth,"S. cerevisiae deletion strains, locus YOR316C, strain cot1, stronger effect = lower value",0.916 (active)
same,normalized growth,"S. cerevisiae deletion strains, locus YPL055C, strain LGE1, stronger effect = lower value",0.767 (inactive)
same,normalized growth,"S. cerevisiae deletion strains, locus YPL241C, strain CIN2, stronger effect = lower value",0.959 (inactive)
same,normalized growth,"S. cerevisiae deletion strains, locus YPL256C, strain CLN2, stronger effect = lower value",0.939 (inactive)
same,normalized growth,"S. cerevisiae deletion strains, locus YPR119W, strain clb2, stronger effect = lower value",0.919 (active)
same,normalized growth,"S. cerevisiae deletion strains, locus YPR141C, strain kar3, stronger effect = lower value",0.944 (inactive)
same,normalized growth,"S. cerevisiae deletion strains, locus YPR163C, strain tif3, stronger effect = lower value",0.634 (active)
same,normalized growth,"S. cerevisiae deletion strains, locus YPR167C, strain met16, stronger effect = lower value",0.916 (active)
same,normalized growth,"S. cerevisiae deletion strains, strain wtn01, stronger effect = lower value",0.832 (active)
same,normalized growth,"S. cerevisiae strains, strain wild type, stronger effect = lower value",0.895 (active)

# Reference: PubChem BioAssay AID1159580 (chemical genetic matrix, 2015)
